Sampled rows, rich in hits. Any-hit rate of the full collection: about 10%.
BAZ2B block – inhibitors of human BAZ2B bromodomain. Q9UIF8. hit rate 4.4% among 360,000. AID 504333. AlphaScreen BAZ2B-H3K14Ac peptide displacement. Potency, µM (series often up to 114 µM), inactives show top-dose activity change, negative = inhibition, hits mostly inhibitors; further: potency means the concentration at half of the fitted maximal effect; on the % scale 0 is the no-effect control and ±100 the full control effect; nearly all actives have a fitted effect of over 60% in size
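Compounds, titrated to a top concentration of 110 uM, were incubated 30 min at room temperature with preformed BAZ2B/acetyl-K14 H3 peptide complex (50 nM each). Proximity signal was measured by AlphaScreen after 20 min with beads.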
Six1-Eya2 inh – inhibitors of human Six1/Eya2 interaction; activity change, % (test concentration not listed); hit rate 0.56% among 360,000; AlphaScreen GST-Six1/His-Eya2 binding, biochemical; active compounds read low; in the data active means activity change below about -65%; inconclusive means mostly about -30% to -63%; further: on the % scale 0 is the no-effect control and ±100 the full control effect
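AlphaScreen luminescence read after one hour at 37 °C in darkness. Pin-transferred compounds met GST-Six1 and His-Eya2 protein (5X stock 250 nM/500 nM) plus glutathione donor and Ni-chelate acceptor beads (5X, 50 ug/mL).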
HP1b binding inh – HP1-beta chromodomain-methylated histone interaction inhibition; P83916; AlphaScreen HP1-beta / biotin-H3K9me3 peptide binding; Potency, µM (highest dose often 114 µM), without a hit: at the top dose activity change, negative = inhibition, usual class: inhibitors; hit rate 0.56% among 390,000; AID 540317; further: potency means the concentration at half of the fitted maximal effect; nearly all actives have a fitted effect of over 70% in size
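HP1-beta protein (50 nM final) preincubated 30 min at room temperature with biotinylated H3(1-18)K9me3 peptide (50 nM) in PBS pH 7.4, 0.01% Tween-20, then compound added for 30 min. AlphaScreen streptavidin donor/nickel chelate acceptor beads (10 ug/mL final), 30 min dark, luminescence read.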
JMJD2A Tudor – inhibitors of human JMJD2A Tudor domain | O75164 | AlphaScreen JMJD2A-Tudor / H3K4me3 peptide binding | Potency, µM (highest dose often 114 µM), inactives show top-dose activity change, negative = inhibition, usual class: inhibitors | hit rate 4.4% among 390,000 | AID 504339; further: potency means the concentration at half of the fitted maximal effect; on the % scale 0 is the no-effect control and ±100 the full control effect; nearly all actives have a fitted effect of over 50% in size
CtBP-E1A inh – CtBP/E1A binding inhibition. AlphaScreen GST-E1A/His-CtBP binding, 1536-well; active compounds read low. activity change, % (no concentration beside the values). hit rate 0.49% among 340,000. AID 651724; in the data active means activity change below about -65%; inconclusive means mostly about -30% to -63%; further: on the % scale 0 is the no-effect control and ±100 the full control effect
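Protein mix (5X: 125 nM each GST-E1A, His-CtBP) was incubated with pinned compound 2 h at 37 deg C in dark, in 50 mM Tris pH 8.0 buffer with 300 mM NaCl. Glutathione donor and nickel acceptor beads followed; AlphaScreen signal read after 1 h.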
G9a block – blocks human histone lysine methyltransferase G9a; Q96KQ7; G9a H3K9 monomethylation, AlphaScreen, 2 h; Potency, µM (highest dose often 102 µM), for inactives: top-dose activity, negative = inhibition, actives largely listed as inhibitors; hit rate 8.8% among 350,000; further: potency means the concentration at half of the fitted maximal effect; on the % scale 0 is the no-effect control and ±100 the full control effect; nearly all actives have a fitted effect of over 75% in size
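AlphaScreen detection with an anti-monomethyl H3K9 antibody quantified product after a 2 h room-temperature reaction containing 500 nM biotinylated H3K9 peptide, 20 µM SAM and 20 nM enzyme, which had been preincubated 15 min with compound.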
* = called active by the depositor; ? = inconclusive; . = not tested or not shown; [ ] = dose if it differs, or a comment. Unless noted, the call rests on the fitted dose curve; in most records, active means well fitted inhibition curve with a large enough effect; inconclusive means small, poorly fitted or top-dose-only effect; inactive means no such curve, though single readings can be large or run the other way.

SMILES | BAZ2B block | Six1-Eya2 inh | HP1b binding inh | JMJD2A Tudor | CtBP-E1A inh | G9a block
COc1ccc2c(c1)c(=O)c(C(=O)c1ccccc1)cn2CC(=O)Nc1ccc2c(c1)OCO2 | ? | . | 21% | -14% | . | ?
O=C(Nc1ccccc1N1CCCCC1)c1ccc([N+](=O)[O-])o1 | 11µM* | ? | 45µM* | ? | 3 | 11µM*
COc1cc(OC)c(NC(=O)N2CCc3c(sc4c3CCCC4)C2c2ccccc2)cc1Cl (stereo not drawn) | -35% | . | -7% | ? | . | ?
CCCC(=O)Nc1ccccc1NC(=O)c1cc(OC)c(OC)c(OC)c1 | 4% | 7 | 37% | -6% | -1 | 89µM*
O=C(O)c1cccc(-c2ccc(/C=c3/sc4nc5ccccc5n4c3=O)o2)c1 | 25µM* | -23 | ? | 22µM* | . | 7.9µM*
CCOC(=O)c1c(NC(=O)CSc2cn(CCNC(=O)c3ccc(OC)cc3)c3ccccc23)sc2c1CCCC2 | ? | . | 4% | -24% | . | -9%[59 µM]
Cc1ccc(NC(=S)N/C(=N/S(=O)(=O)c2ccccc2)c2ccccc2)cc1 | -31% | -4 | -24% | -30% | 0 | 13µM*
CCOC(=O)CN1C(=O)S/C(=C/c2ccc(N3CCCCC3)o2)C1=O | -7% | -2 | 17% | 50µM* | -1 | 3.2µM*
CCC(C(=O)Nc1nnc2n1CCS2)c1ccccc1 (stereo not drawn) | -37% | . | 16%[57 µM] | -24% | . | -47%[59 µM]
S=c1[nH]nc(-c2cc3ccccc3o2)n1Cc1ccccc1 | ? | -14 | -16% | -27% | -14 | 1.1µM*
Cc1ccc(S(=O)(=O)N(C(=O)c2ccncc2)c2ccc(OC(=O)c3ccncc3)c3ccccc23)cc1 | -35% | -11 | -28% | 40µM* | 5 | 8.9µM*
Cc1cccc(NC(=O)C(=O)NCCc2csc(-c3ccc(F)cc3)n2)c1C | 3% | . | 30%[57 µM] | -8% | . | 4%[59 µM]
Cc1ccc(/C=c2/sc3n(c2=O)CCCN=3)o1 | -7% | -2 | 26% | -13% | -1 | 8.9µM*
O=C(CN1C(=O)NC2(CCCC2)C1=O)Nc1cc(C(F)(F)F)ccc1N1CCCCC1 | 4% | 2 | 16% | -14% | -14 | 45µM*
O=C(O)c1csc(-c2cccc(Cl)c2)n1 | -26% | -1 | 11% | -3%[11.4 µM] | 2 | 40µM*
COc1ccc(-c2cc(C(F)(F)F)nc(SCCC(=O)Nc3ccc(O)cc3)n2)cc1 | 1% | . | 15% | -12% | . | 3%[59 µM]
CCOc1ccc(Br)cc1C1C(C(=O)OC)=C(N)Oc2cc(N(C)C)ccc21 (stereo not drawn) | ? | -27 | ? | 50µM* | -26 | ?
Cc1ccc(CNc2oc(COc3ccccc3Cl)nc2C#N)cc1 | -38% | -7 | 2% | -33% | -16 | ?
Cc1cccc(NC2=C/C(=N/S(=O)(=O)c3cccs3)c3ccccc3C2=O)c1 | 2.5µM* | -23 | ? | 5.6µM* | ? | ?
CCn1c(C(=O)NCc2ccc(F)cc2)cc2oc3ccccc3c21 | 1% | . | 21% | -33% | . | 1%[59 µM]
O=[N+]([O-])c1ccccc1-c1cc(-c2ccccc2O)n[nH]1 | ? | -6 | -4% | -32%[57.1 µM] | -12 | -2%[59 µM]
Oc1ccccc1C1C=C(c2ccc3c(c2)OCO3)NC(c2cccc(Br)c2)N1 (stereo not drawn) | . | . | 0% | ? | . | .
O=C(OCC(=O)N1CCCc2ccccc21)c1ccc(C(F)(F)F)cc1 | 24% | 14 | 104% | 23% | 3 | 53%
O=C(NCCn1cc(SCc2ccc(Cl)cc2)c2ccccc21)c1cccs1 | -35% | . | 37% | -11% | . | -1%[59 µM]
COC(=O)[C@@]12CCCN1[C@H](c1ccc(-c3ccc(F)cc3)cc1)[C@H]1C(=O)N(C)C(=O)[C@H]12 | 71µM* | 0 | 33% | -28% | 2 | -3%[2.33 µM]
SMILES | BAZ2B block | Six1-Eya2 inh | HP1b binding inh | JMJD2A Tudor | CtBP-E1A inh | G9a block
NC(=O)C1CCCN(C(=O)c2ccc(-c3cccc(Cl)c3Cl)o2)C1 (stereo not drawn) | -20% | 1 | -18% | -22% | -3 | ?
Cc1ccc(S(=O)(=O)N2CCN(C)CC2)cc1[N+](=O)[O-] | -6% | -1 | 22% | -17% | -2 | -35%[59 µM]
COCCN(C(=O)CSc1nnc(-c2ccc(Cl)cc2)o1)c1c(N)n(CC(C)C)c(=O)[nH]c1=O | 8% | 5 | 33% | 2% | 5 | 132%
CCC(=O)N1CCc2cc(CNS(=O)(=O)c3ccc(C(C)C)cc3)ccc21 | -3% | . | 46% | -11% | . | -1%[59 µM]
N#Cc1cc2c(nc1SCC(=O)N1CCCCC1)CCCCC2 | 10% | -3 | -20% | 56µM* | 4 | 2.8µM*
CC(=O)Nc1ccc(C(=O)NCCCOC(C)C)cc1 | -26% | 4 | 35% | -14% | 6 | 0%
Cc1noc(NS(=O)(=O)c2ccc(NC(=O)c3ccc(Br)cc3)cc2)c1C | -6% | . | 5% | -24% | . | -9%[59 µM]
COc1ccc(/C=N/N=C2\SCC(=O)N2c2c(C)n(C)n(-c3ccccc3)c2=O)cc1OC | ? | -10 | 28% | -9% | -2 | 8.9µM*
O=S(=O)(Nc1cc(C(F)(F)F)ccc1N1CCOCC1)c1ccccc1 | 1% | 2 | 55% | -1% | . | 3%
O=C(CCN1C(=O)c2ccccc2C1=O)Nc1ccccc1C(F)(F)F | 1% | -2 | 38% | -10% | . | 45µM*
C/C(CC1CC(C)OC1=O)=N\NC(N)=S (stereo not drawn) | ? | 7 | -12% | ? | . | 35µM*
O=C(COc1ccc(Cl)cc1)OCc1cc(=O)n2nc(-c3cccs3)sc2n1 | -24% | . | -5% | -29% | . | 13%[59 µM]
Oc1c(N=NC(=S)Nc2ccccc2F)c2ccccc2n1Cc1ccccc1Cl | ? | ? | ? | 4µM* | ? | 18µM*
CCOc1ccc(CN2CCNC(=O)C2CC(=O)N(C)CC2CCOCC2)cc1 (stereo not drawn) | -6% | 8 | 52% | -16% | 2 | ?
CCOC(=O)c1c(C)oc2nc(C)nc(N3CCN(c4ccccc4F)CC3)c12 | -15%[57.1 µM] | . | 2% | -18% | . | -32%[59 µM]
CCCCCCCCNC(=O)/C(C#N)=C/c1ccccc1[N+](=O)[O-] | -2% | 3 | -25% | ? | -3 | 40µM*
CCOC(=O)CCc1c(C)c(C#N)c2nc3ccccc3n2c1-n1cnc2ccccc21 | 7% | 6 | 11% | -15% | 13 | 24%
C/C(=N\Nc1ccccc1Cl)c1ccc(-n2ccnc2)cc1 | 50µM* | -1 | ? | 56µM* | -5 | 10µM*
CC1CC(C)C[N+](=C2C=C(N3CCCC3)CC(C)(C)C2)C1 (stereo not drawn) | -17% | 4 | ? | 18µM* | -1 | ?
Cc1onc(-c2ccccc2Cl)c1C(=O)Nc1nnc(C2CCCCC2)s1 | . | . | 10% | -23% | . | .
O=C(O)c1cc2ccccc2cn1 | . | -80* | 0%[57 µM] | 0.32µM* | -84* | .
CCC1CCCCN1S(=O)(=O)c1ccc(N2CCCCS2(=O)=O)cc1 (stereo not drawn) | -10% | . | 13% | -8% | . | 10%[59 µM]

Screens as filed in PubChem.
